The campaign covered roughly 52,000 compounds. About 4,300 (8.3%) were called active. Cut-off read from the data, not from the text of the source: active = survival mostly below about 52% (no sharp cut-off); inactive = mostly above about 56%. This excerpt belongs to a sample that is enriched for actives.
system: DeltatarO mutant; assay: growth inhibition of S. aureus wild type versus tarO mutant, primary screen, teichoic acid synthesis inhibitors, RN4220, OD600 (AID 463173); settings: OD600, 18 h, active compounds read low, screened at 18.75 µg/mL (by protocol)

| SMILES | survival |
| --- | --- |
| CCOc1ccccc1CN(CCc1ccc2c(c1)OCO2)Cc1ccccn1 | 77% (inactive) |
| CCN(c1ccc(Cl)cc1)S(=O)(=O)c1nnc(NC(=O)c2ccccc2C)s1 | 8% (active) |
| COc1cccc(NC(=O)CSc2c3c(nc4ccccc24)CCCC3)c1 | 43% (active) |
| Cc1ccc(NC(=O)N2CC3CCCN3c3ccccc32)cc1C (stereo unspecified) | -4% (active) |
| CCN1C(=O)c2ccccc2Sc2ccc(NC(=O)COc3ccc(Cl)cc3)cc21 | 91% (inactive) |
| Cc1ccc(C)c(Cn2c(=O)n(CCCCC(=O)NCc3ccccc3Cl)c(=O)c3ccccc32)c1 | 107% (inactive) |
| CC(C)(C)OC(=O)N1CCC(c2nnc(SCc3ccccc3)o2)CC1 | 96% (inactive) |
| Cc1ccc2cc(CN(CCN(C)C)C(=O)NC3CCCCC3)c(=O)[nH]c2c1 | 101% (inactive) |
| Cc1ccc(S(=O)(=O)c2cnc(SC(C)C(=O)Nc3ccccc3)[nH]c2=O)cc1 (stereo unspecified) | 71% (inactive) |
| COc1ccc(NC(=O)Cn2ncc3c(C)n(Cc4cccc(Cl)c4)c(C)c3c2=O)cc1 | 92% (inactive) |
| O=C(CSc1ncc(-c2ccc(F)cc2)n1Cc1ccco1)OC1CCCCC1 | 108% (inactive) |
| CC(C)Oc1ccc(C(=O)Nc2nonc2-c2ccc(OC(C)C)cc2)cc1 | 75% (inactive) |
| CN(C)CCCNc1nc(-c2ccc(Cl)cc2)cs1 | 132% (inactive) |
| CCCCCOC(=O)CSc1ncnc2sc3c(c12)CCC(C)C3 (stereo unspecified) | -4% (active) |
| COc1ccc(N2CCN(S(=O)(=O)CCNC(=O)c3ccc(OC(C)C)cc3)CC2)cc1 | 78% (inactive) |
| COc1ccccc1C(=O)N1c2ccccc2C(C)(c2ccc(Cl)cc2)CC1(C)C (stereo unspecified) | 0% (active) |
| CCOc1ccc(-c2cc(NC(=O)c3ccc(C)cc3)c(C(=O)OC)s2)cc1 | 70% (inactive) |
| CCc1cccc(-n2nnc(-c3nsc(NC(=O)c4cccs4)n3)c2C)c1 | -5% (active) |
| COc1cccc(C(=O)NCCSc2c(-c3ccc(F)cc3)[nH]c3ccccc23)c1OC | 52% (inactive) |
| Cc1cc(=O)[nH]c2nnc(SCC(=O)Nc3cc(C(F)(F)F)ccc3Cl)n12 | 116% (inactive) |
| CCC1CCCCN1CCCNC(=O)c1[nH]c2ccccc2c1Sc1ccc(Cl)cc1 (stereo unspecified) | -1% (active) |
| CCOC(=O)c1[nH]c2ccccc2c1NC(=O)c1ccccc1F | 53% (inactive) |
| Cc1ccc(Cn2c(CNC(=O)c3cccc(C)c3)nc3ccccc32)cc1 | 96% (inactive) |
| Oc1ccccc1-c1nc(/C=C/c2ccccc2Cl)nn1-c1ccccc1 | 14% (active) |

| SMILES | survival |
| --- | --- |
| Cc1ccc(NC(=O)CSc2nc3c(sc4ccccc43)c(=O)n2CCCC(=O)NC2CCCC2)cc1C | 87% (inactive) |
| Cc1oc2ncnc(N3CCCCC3)c2c1C(=O)NCC1CCN(Cc2cccc(F)c2)CC1 | -5% (active) |
| Cc1ccc(NC(=O)CSc2nc3c(oc4ccccc43)c(=O)n2-c2ccc(F)cc2)c(C)c1 | 67% (inactive) |
| O=C(Cn1nnc(-c2cccc(C(F)(F)F)c2)n1)NCc1ccc(F)cc1 | 77% (inactive) |
| Cc1ccc(CN2CCCN(Cc3c(C)cc(C)cc3C)S2(=O)=O)cc1 | 91% (inactive) |
| O=S1(=O)N=C(SCCO)c2ccccc21 | 85% (inactive) |
| CCOC(=O)c1cc(OC(=O)c2ccc(OC)c(OC)c2)n(-c2ccccc2)n1 | 67% (inactive) |
| Cc1ccc(S(=O)(=O)N2CCCc3cc(NS(=O)(=O)c4ccc(F)cc4)ccc32)cc1 | 74% (inactive) |
| CCN(C(=O)CSc1ncc(S(=O)(=O)c2ccc(C)c(Cl)c2)c(=O)[nH]1)c1cccc(C)c1 | 99% (inactive) |
| CC(NC(=O)Nc1ccccc1C(F)(F)F)c1c(-n2cccc2)sc2c1CCCC2 (stereo unspecified) | 104% (inactive) |
| CC1CCc2c(sc(NC(=O)c3ccc(Cl)cc3Cl)c2C#N)C1 (stereo unspecified) | 71% (inactive) |
| COc1ccc(NC(=O)c2sc3nc[nH]c(=O)c3c2C)cc1 | 75% (inactive) |
| Cc1ccc(NC(=O)CSc2nc3ccccc3nc2Cc2ccccc2)c(Cl)c1 | 99% (inactive) |
| O=C(CN1CCC(C(=O)c2ccc(F)cc2)CC1)Nc1ccccc1 | 83% (inactive) |
| Cc1ccc(S(=O)(=O)NCCc2nnc3ccc(SCc4ccccc4F)nn23)cc1 | 76% (inactive) |
| CC(=O)Nc1ccc(/C=C/c2noc(-c3ccccc3O)n2)cc1 | 75% (inactive) |
| O=C(Nc1cccnc1)Nc1c[nH]c2c(Cl)cccc2c1=O | 89% (inactive) |
| CSc1ccc(CCNC(=O)C2CCN(c3ncnc4c3nc3n4CCCCC3)CC2)cc1 | 79% (inactive) |
| COc1cc(OC)c(NC(=O)C2CCCN(c3ncnc4c3nc3n4CCCCC3)C2)cc1Cl (stereo unspecified) | 122% (inactive) |
| Cc1ccc(-n2ncc3c(=O)n(Cc4cccc(C(F)(F)F)c4)cnc32)cc1C | 93% (inactive) |
| O=S(=O)(NCC(c1ccco1)S(=O)(=O)c1cccs1)c1ccc(F)c(C(F)(F)F)c1 (stereo unspecified) | 37% (active) |
| CCc1ccc(CNC(=O)c2cc(-c3ccc(Cl)s3)nc3ccccc23)cc1 | 83% (inactive) |
| Cc1ccc(C)c(NC(=O)CN2C(=O)COc3ccc(Cl)cc32)c1 | 69% (inactive) |
| CC(C)Sc1nc2sc3c(c2c(=O)n1Cc1ccccc1)CCCC3 | 13% (active) |

| SMILES | survival |
| --- | --- |
| Cc1cc(C)n2c(Nc3ccccc3C)c(-c3cccs3)nc2n1 | 84% (inactive) |
| COc1ccc(C(=O)Nc2ccc3nc4c(c(Nc5ccc(OC)c(OC)c5)c3c2)CCCC4)c(OC)c1 | 87% (inactive) |
| Cc1nn(-c2ccccc2)c(-n2cccc2)c1C(=O)NCCc1ccc(Cl)cc1 | 4% (active) |
| CCOc1ccc(C(=O)c2oc3ccccc3c2NC(=O)c2cc(=O)c3ccc(C)cc3o2)cc1 | 134% (inactive) |
| CC1CCCN(CCCNC(=O)c2ccc3c(c2)N(Cc2ccc(Cl)cc2)C(=O)c2ccccc2S3(=O)=O)C1 (stereo unspecified) | 145% (inactive) |
| COc1ccc(Cl)cc1C(=O)CSc1nnnn1C1CCCCC1 | 93% (inactive) |
| CC(C)c1ccc(N2C(=O)CS(=O)(=O)C23C(=O)N(Cc2cccc(F)c2)c2ccccc23)cc1 (stereo unspecified) | 69% (inactive) |
| O=C(Cn1ncc2c3ccccc3n(Cc3ccccc3F)c2c1=O)N1CCCCCC1 | 70% (inactive) |
| COC(=O)C1C(=O)NC(S)=C(C#N)C1c1ccccc1Cl (stereo unspecified) | 89% (inactive) |
| Cc1ccc(NC(=O)c2oc3ccc(S(=O)(=O)N(C)C4CCCCC4)cc3c2C)c(C)c1 | 73% (inactive) |
| Cc1cc(C)c2c(=O)c3c(oc2c1)C(=O)N(CCCOC(C)C)C3c1ccccc1F (stereo unspecified) | 67% (inactive) |
| Cc1ccc(NC(=O)c2c(NC(=O)c3ccc(F)cc3)sc3c2CCCC3)cc1C | 67% (inactive) |
| COc1ccccc1-c1nnc(C2CCN(C(=O)c3ccc(C)cc3)CC2)o1 | 91% (inactive) |
| CCCCSc1ncnc2c1sc1nc(N3CCOCC3)c3c(c12)CCCC3 | 77% (inactive) |
| O=C1OC(C(=O)Nc2ccc(Cl)c(C(F)(F)F)c2)Cc2ccccc21 (stereo unspecified) | 55% (inactive) |
| CC(=O)Nc1ccc(-c2nnc(SCC(=O)c3ccc([N+](=O)[O-])cc3)o2)cc1 | 66% (inactive) |
| CCn1c(C(=O)NCc2cc(Br)ccc2OC)cc2oc3ccccc3c21 | 67% (inactive) |
| CCN(CC)c1ccc(-c2nc(-c3ccccn3)no2)cc1[N+](=O)[O-] | 41% (active) |
| CCS(=O)(=O)c1oc(-c2ccc(F)cc2)nc1S(=O)(=O)c1ccc(Br)cc1 | -5% (active) |
| Cn1nc(-c2ccc(OCC(=O)Nc3cccc(C(F)(F)F)c3)cc2)c2ccccc2c1=O | 78% (inactive) |
| CC1=C(C(=O)Nc2c(C)cc(C)cc2C)C2(CCN(C(C)C)CC2)OC1=O | 112% (inactive) |
| Cc1cccc(Cn2c(SCc3ccc(C(=O)NCc4ccccc4)cc3)nc3cccnc32)c1 | 46% (active) |
| CC(NC(=O)C1CCN(S(=O)(=O)Cc2ccccc2)CC1)c1ccccc1 (stereo unspecified) | 68% (inactive) |
| Cc1ccc(-n2nc(C)c3nc(CCC(=O)Nc4cccc(F)c4)c(=O)n(C)c32)cc1 | -5% (active) |

| SMILES | survival |
| --- | --- |
| Nc1c(C(=O)c2ccc(F)cc2)sc(Nc2ccccc2F)c1S(=O)(=O)c1ccc(Br)cc1 | 67% (inactive) |
| CCOc1ccc(NC(=O)c2c(NC(=O)c3cccc(C)c3)sc3c2CCC3)cc1 | 160% (inactive) |
| OCc1nc2ccccc2n1Cc1c(F)cccc1Cl | 99% (inactive) |
| COc1ccc(OC(=O)CSc2nnc(-c3ccc(F)cc3)o2)cc1 | 109% (inactive) |
| CCC(=O)N(CCC(c1ccccc1)c1ccc2c(c1)OCO2)Cc1ccc(OC(C)C)cc1 (stereo unspecified) | 0% (active) |
| CCOc1ccccc1NC(=O)Cn1c(=O)n(Cc2nc(C)no2)c(=O)c2ccccc21 | 81% (inactive) |
| Cc1cccc(Oc2nc3c(c(=O)n(C)c(=O)n3C)n2C)c1 | 123% (inactive) |
| Cc1ccc(C(=O)CC2(O)C(=O)N(Cc3ccccc3)c3ccccc32)c(C)c1 (stereo unspecified) | 41% (active) |
| Cc1cc(C)cc(NC(=O)CSc2nc(-c3ccccc3)nn2C(=O)c2ccco2)c1 | 110% (inactive) |
| CCCOc1ccc(Cn2c(=O)sc3ccccc32)cc1 | -1% (active) |
| CCOC(=O)C1CCCN(S(=O)(=O)c2cc(Br)cc3c2N(C(C)=O)CC3)C1 (stereo unspecified) | 72% (inactive) |
| COc1ccc(-c2noc(C3CC(=O)N(c4cc(C)cc(C)c4)C3)n2)cc1 (stereo unspecified) | 91% (inactive) |
| Cc1ccc(C)c(NC(=O)Cn2cc(S(=O)(=O)c3ccc(F)cc3)c(=O)c3cc(F)ccc32)c1 | 87% (inactive) |
| Cc1ccc(Nc2c(-c3ccc(N4CCOCC4)cc3)nc3ncccn23)cc1C | 88% (inactive) |
| CCOc1cccc(C(=O)Nc2nc3c(s2)CC(C(C)(C)C)CC3)c1 (stereo unspecified) | 77% (inactive) |
| CCn1cc(C(=O)OCC(=O)Nc2ccc(C)c(Cl)c2)c(=O)c2ccc(C)nc21 | 63% (active) |
| O=C(O)CCc1ccc(-c2ccccc2)n1-c1cccc(Br)c1 | 65% (inactive) |
| Cc1ccc(C)c(NC(=O)c2nnn(CC(=O)Nc3cccc(C)c3C)c2N)c1 | 98% (inactive) |
| Cc1ccc(C(=O)Nc2nnc(S(=O)(=O)N(C)Cc3ccc(F)cc3)s2)cc1 | 60% (inactive) |
| Cc1ccc(-n2nc(C)c(C(=O)NCCCN3CCN(c4ccc(F)cc4)CC3)c2-n2cccc2)cc1 | 92% (inactive) |
| CCOc1ccc(NC(=O)CSc2nc3ccsc3c(=O)n2CC)cc1 | 89% (inactive) |
| COc1ccc(-c2nc3ccccc3s2)cc1NC(=O)c1cc(OC)c(OC)c(OC)c1 | 57% (inactive) |
| Cc1ccc(OCCn2cc(C(=O)c3cccs3)c3ccccc32)cc1 | 69% (inactive) |
| CC(C)CSc1nnc(-c2ccccc2)c(-c2ccccc2)n1 | -8% (active) |
